{"source": "the OligoGym collection"}
{"target": "PEX11G", "test": "pooled miR-30 sensor sort-seq; sequence = guide strand", "details": "shRNA"}
{"sequence": "TTTCAGCAGCATCCACAGGGAC", "sensor-assay potency score (higher = more potent)": -0.746}
{"sequence": "TTCAGCAGCATCCACAGGGACC", "sensor-assay potency score (higher = more potent)": -1.68}
{"sequence": "CAGAACTCCACCAACCAGCTGG", "sensor-assay potency score (higher = more potent)": -1.04}
{"sequence": "TTGGGTGGACACCACCAACAGA", "sensor-assay potency score (higher = more potent)": -1.13}
{"target": "PFKFB4", "test": "pooled miR-30 sensor sort-seq; sequence = guide strand", "details": "shRNA"}
{"sequence": "TATCGAGTCAGCTTCTTGGAGA", "sensor-assay potency score (higher = more potent)": -0.636}
{"sequence": "TTGATATAGGACAGGTCCCTAT", "sensor-assay potency score (higher = more potent)": -1.32}
{"sequence": "TTCACTGTGAGAGCAGGCCTGA", "sensor-assay potency score (higher = more potent)": -0.707}
{"sequence": "TCATCTAGCGACTCGTAGGAGT", "sensor-assay potency score (higher = more potent)": -0.615}
{"sequence": "TAGACTCTTGGCAAACTCCCTG", "sensor-assay potency score (higher = more potent)": 0.333}
{"sequence": "TTTCACACTTCACAAAGCCAAC", "sensor-assay potency score (higher = more potent)": -1.28}
{"sequence": "TTTCCTTTCACATTGTAGGGTT", "sensor-assay potency score (higher = more potent)": 0.667}
{"sequence": "TTTTGGTCACTGATGAACTGGG", "sensor-assay potency score (higher = more potent)": -0.438}
{"sequence": "TCAAGTGACTCTTAGCAGCAGG", "sensor-assay potency score (higher = more potent)": -0.462}
{"sequence": "TTTGTAGGTCTTGACCACGTCC", "sensor-assay potency score (higher = more potent)": -0.178}
{"sequence": "TAGGTCTTGACCACGTCCCGGC", "sensor-assay potency score (higher = more potent)": -0.311}
{"sequence": "TTAAAGATGGTCGCTCTCCGTT", "sensor-assay potency score (higher = more potent)": -0.54}
{"target": "PGBD3", "test": "pooled miR-30 sensor sort-seq; sequence = guide strand", "details": "shRNA"}
{"sequence": "TAAACGTAGATGGAACTTCATC", "sensor-assay potency score (higher = more potent)": -1.36}
{"sequence": "TTTTCTTTAAAGCTACATCTGA", "sensor-assay potency score (higher = more potent)": -0.486}
{"sequence": "TACGCTTCTGAGGTCTTCCTTT", "sensor-assay potency score (higher = more potent)": -0.455}
{"sequence": "TTTCTTTAAAGCTACATCTGAT", "sensor-assay potency score (higher = more potent)": -0.534}
{"sequence": "TGCATTGTCAGCAACATGCAAA", "sensor-assay potency score (higher = more potent)": -1.12}
{"sequence": "TAAAGCTACATCTGATTCCAGT", "sensor-assay potency score (higher = more potent)": -0.329}
{"sequence": "TTTGGTGGTGCTGTAACTCTAC", "sensor-assay potency score (higher = more potent)": 0.653}
{"sequence": "TTCATCAGGAGAGTCATCTTTA", "sensor-assay potency score (higher = more potent)": 0.38}
{"sequence": "TTGTGTTCTTATGACATTCAGC", "sensor-assay potency score (higher = more potent)": -0.605}
{"sequence": "TTCATTTGGAACAAATTTCATG", "sensor-assay potency score (higher = more potent)": -0.714}
{"sequence": "AACTTTGTCAATGTGATCCTTT", "sensor-assay potency score (higher = more potent)": 0.355}
{"sequence": "TTTGGAACAAATTTCATGCATC", "sensor-assay potency score (higher = more potent)": -0.293}
{"target": "PGD", "test": "pooled miR-30 sensor sort-seq; sequence = guide strand", "details": "shRNA"}
{"sequence": "TTTCTTATCACCATCAAACTGG", "sensor-assay potency score (higher = more potent)": -0.51}
{"sequence": "TAGGAGGTTCTGAAGTTCCGGG", "sensor-assay potency score (higher = more potent)": -0.239}
{"sequence": "TTGGTGTGGATAAACTGCCCTG", "sensor-assay potency score (higher = more potent)": -0.35}
{"sequence": "TTGAGGTCTCGGCACCGTCTTG", "sensor-assay potency score (higher = more potent)": -1.68}
{"sequence": "TAGGAATACACTTCTAATGATG", "sensor-assay potency score (higher = more potent)": -1.08}
{"sequence": "TCAACTTTGGAGACAGTCCTAT", "sensor-assay potency score (higher = more potent)": -0.343}
{"sequence": "TTGAGCGTAAGAGATGATCTTG", "sensor-assay potency score (higher = more potent)": 0.0723}
{"sequence": "TGACTTAAAGAAGTCGTCCAGT", "sensor-assay potency score (higher = more potent)": -0.436}
{"sequence": "TTCAGAGATGATAAGCACCGAG", "sensor-assay potency score (higher = more potent)": -0.0452}
{"sequence": "TTTCCTAGGAATACACTTCTAA", "sensor-assay potency score (higher = more potent)": 0.166}
